These results are taken from PubChem BioAssay (Tox21).

Assay [1] in a line: Nuclear factor erythroid 2-related factor 2/antioxidant responsive element (Nrf2/ARE) small molecule agonists: qHTS cell viability counter screen in human keratinocytes (AID 1919968; active means well fitted curve in the direction sought with a large enough effect in the repeat runs; an effect the other way counts as inactive or inconclusive; further: nearly all actives have a fitted effect of over 55% in size; further: potency means the concentration at half of the fitted maximal effect). The method in brief:
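Cytotoxicity was multiplexed with the Nrf2/ARE luciferase assay in the same wells. Stably transfected HaCaT keratinocytes were treated with test compounds for 23 h at 37 C. Cell viability was then measured by CellTiter-Fluor fluorescence.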

Assay [2] in a line: Nuclear factor erythroid 2-related factor 2/antioxidant responsive element (Nrf2/ARE) small molecule agonists: luciferase reporter gene qHTS assay in human keratinocytes (AID 1919969; further: nearly all actives have a fitted effect of over 35% in size; further: potency means the concentration at half of the fitted maximal effect). (In general: A reporter such as luciferase makes a cellular process visible.)
The target of assay [3] is Gonadotropin-releasing hormone receptor (Homo sapiens) (UniProt P30968). The experiment in a line: Human gonadotropin-releasing hormone receptor (GnRHR) small molecule agonists, calcium flux assay in GnRHR-HEK293 cells (AID 1920063). Further: nearly all actives have a fitted effect of over 35% in size. The gist of the method: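 Agonist activity was measured as intracellular calcium flux in HEK293 cells engineered to stably express human GnRHR. After dye loading for 1 hour at 37 C, compounds in DMSO were added and fluorescence was followed for 3 minutes.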
Sequence of Gonadotropin-releasing hormone receptor (Homo sapiens) (P30968 whole entry, looked up): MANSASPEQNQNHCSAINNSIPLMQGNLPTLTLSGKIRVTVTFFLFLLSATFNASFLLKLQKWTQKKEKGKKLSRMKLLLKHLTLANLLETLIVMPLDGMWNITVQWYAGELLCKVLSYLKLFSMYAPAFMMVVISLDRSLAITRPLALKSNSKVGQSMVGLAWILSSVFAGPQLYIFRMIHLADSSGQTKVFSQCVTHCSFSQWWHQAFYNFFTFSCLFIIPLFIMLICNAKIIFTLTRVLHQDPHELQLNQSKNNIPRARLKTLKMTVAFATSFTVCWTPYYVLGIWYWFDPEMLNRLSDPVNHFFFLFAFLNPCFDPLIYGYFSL

For assay [4], the target named is KiSS-1 receptor (Homo sapiens) (UniProt Q969F8). The experiment in a line: Human kisspeptin (KISS1R) small molecule agonists, calcium flux assay in KISS1R-HEK293 cells (AID 1920064; active means well fitted curve in the direction sought with a large enough effect in the repeat runs; an effect the other way counts as inactive or inconclusive). The gist of the method:
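Agonist activity is monitored as intracellular calcium rise in engineered HEK293 cells carrying human KISS1R. Cells are dye-loaded for 1 h at 37 C before compound addition, and fluorescence is recorded for 3 min.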

A short description of assay [5]: p53 small molecule agonists, cell-based qHTS assay with human liver microsomes (AID 1963577). The method in brief: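 Fluorescence of the beta-lactamase reporter in p53RE-bla cells, detected with LiveBLAzer substrate (2 h, room temperature, dark), served as the read-out after 16 h compound exposure at 37 C with human liver microsomes and NADPH, each 0.5 mg/mL final.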
(In general: In qHTS, concentration-response curves come from the screen itself.)

Assay [6] can be described thus: p53 small molecule agonists, cell-based qHTS assay with rat liver microsomes (AID 1963578). The gist of the method: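 Cells carrying a p53 response element–beta-lactamase reporter were plated and rested 5 h, then dosed with compound in DMSO plus rat liver microsomes and NADPH, each at 0.5 mg/mL final. After 16 h at 37 C, LiveBLAzer substrate was added for 2 h.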
Assay [7] in a line: p53 small molecule agonists, cell-based qHTS assay with human liver microsomes: qHTS cell viability counter screen (AID 1963579). Further: nearly all actives have a fitted effect of over 45% in size. The method in brief:
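Cytotoxicity counter screen: p53RE-bla, 4,000 cells/well; 5 h settle, 37 C/5% CO2; cpd + HLM 0.5 mg/mL + NADPH 0.5 mg/mL (final); 16 h, 37 C; CellTiter-Glo, 30 min RT, luminescence.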

Assay [8] can be described thus: p53 small molecule agonists, cell-based qHTS assay with rat liver microsomes: qHTS cell viability counter screen (AID 1963580). Further: nearly all actives have a fitted effect of over 45% in size. The method in brief:
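Rat liver microsome (0.5 mg/mL final) and NADPH (0.5 mg/mL final) co-incubation with compounds for 16 h at 37 C on HCT-116 p53RE-bla cells; cytotoxicity taken from intracellular ATP luminescence.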

The nature of assay [9]: p53 small molecule agonists, cell-based qHTS assay: qHTS cell viability counter screen (AID 1963581). Further: nearly all actives have a fitted effect of over 45% in size. The gist of the method: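 Viability was counter-screened in parallel with the p53 agonist reporter by measuring intracellular ATP luminescence in the same HCT-116 p53RE-bla wells after 16 h compound treatment at 37 C.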
Assay [10] addresses 5-hydroxytryptamine receptor 2A (Homo sapiens) (UniProt P28223). The experiment in a line: 5-hydroxytryptamine receptor 2A (HTR2A) small molecule antagonists, cell-based qHTS assay (AID 1963586). Further: nearly all actives have a fitted effect of over 45% in size. The method in brief: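 CHO cells stably expressing human HTR2A were plated for 18 h at 37 C, then loaded with calcium dye for 1 h. Compounds were preincubated 5 min at room temperature before DOI (4 nM solution) was added. Kinetic fluorescence was read for 3 min.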

Assay [11] shares this target. The experiment in a line: 5-hydroxytryptamine receptor 2A (HTR2A) small molecule agonists, cell-based qHTS assay (AID 1963587). Further: nearly all actives have a fitted effect of over 30% in size. The method in brief:
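Kinetic calcium-flux fluorescence (2 min, 1 sec intervals) after compound addition in agonist mode. HTR2A-CHO cells were cultured 18 h, then dye-loaded 1 h at 37 C.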

The target in assay [12] is Muscarinic acetylcholine receptor M1 (Homo sapiens) (UniProt P11229). Put plainly: Cholinergic receptor muscarinic 1 (CHRM1) small molecule antagonists, cell-based qHTS assay (AID 1963588). Further: nearly all actives have a fitted effect of over 40% in size. The gist of the method:
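Compounds were tested at 15 concentrations in three independent runs. Dye-loaded CHRM1-CHO cells were exposed 5 min at room temperature before stimulation by acetylcholine added at 50nM. Intracellular calcium was read kinetically on FDSS for 3 min.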

Assay [13] shares this target. The experiment in a line: Cholinergic receptor muscarinic 1 (CHRM1) small molecule agonists, cell-based qHTS assay (AID 1963589). Further: nearly all actives have a fitted effect of over 35% in size. The gist of the method:
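Cells were plated and incubated 18 h at 37 C/5% CO2, loaded with calcium dye for 1 h at 37 C, then treated with compounds in DMSO. Fluorescence was recorded kinetically at 1 sec intervals.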

A short description of assay [14]: cAMP Responsive Elements (CRE) small molecule agonists, cell-based qHTS assay (AID 1963590). The gist of the method: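 Cells carrying a CRE-driven beta-lactamase reporter (HEK 293T) are seeded, incubated overnight (18 h), and treated with test compounds for 3 h at 37 C; reporter activity is then detected with a FRET substrate after 2 h at room temperature.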
Assay [15] in a line: cAMP Responsive Elements (CRE) small molecule antagonists, cell-based qHTS assay (AID 1963591; active means well fitted inhibition curve with a large enough effect in the signal ratio in the repeat runs, not every such curve was filed as active; the % refers to the signal ratio). The method in brief: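 Cells (CRE-bla HEK 293T, DMEM with 10% dialyzed FBS and 25 mM HEPES) are seeded and incubated 18 h. Compounds are added with NKH477 agonist at 0.25 uM final for 3 h, then FRET substrate for 2 h.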
Assay [16] concerns the target Beta-2 adrenergic receptor (Homo sapiens) (UniProt P07550). The experiment in a line: Adrenergic beta2 receptor (ADRB2) small molecule antagonists, cell-based qHTS assay (AID 1963592). Further: series mostly up to about 92 µM; nearly all actives have a fitted effect of over 50% in size. The method in brief:
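Assay format: CHO-ADRB2 cells, 18-20hr seeding at 37C/5% CO2, then compound plus 1nM isoproterenol agonist mix for 0.5hr RT. Homogeneous time-resolved fluorescence cAMP detection after 1hr, expressed as 665/615 nm ratio.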

Assay [17] shares this target. Put plainly: Adrenergic beta2 receptor (ADRB2) small molecule agonists, cell-based qHTS assay (AID 1963593).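 Further: CHO cells stably overexpressing human ADRB2.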 The gist of the method: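 CHO cells stably over-expressing ADRB2 were plated overnight at 37C, then dosed with compounds plus a stimulation mix containing 100uM IBMX and 25uM Ro-20-1724 for 0.5hr at room temperature. cAMP was measured by HTRF competition, 1hr.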

Assay [18] addresses D(2) dopamine receptor (Homo sapiens) (UniProt P14416). The experiment in a line: Dopamine D2 receptor (DRD2) small molecule agonists, cell-based qHTS assay (AID 1963594). Further: nearly all actives have a fitted effect of over 35% in size. The method in brief: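 cAMP accumulation in DRD2-HEK293 cells measured by HTRF after 1 h detection; compounds added 10 min before NKH477 (200nM […]) forskolin-analogue stimulation, 30 min at room temperature, with Ro20-1724 present at 0.1 mM final.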

Assay [19] has the same target. The experiment in a line: Dopamine D2 receptor (DRD2) small molecule antagonists, cell-based qHTS assay (AID 1963595; active means well fitted inhibition curve with a large enough effect in the signal ratio in the repeat runs, with a control signal flat; the % refers to the signal ratio). The gist of the method: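 HTRF cAMP read-out at 665 and 620 nm emission (340 nm excitation). Antagonist mode: compounds were tested against 12 nM quinpirole in DRD2-HEK293 cells, with 200 nM NKH477 raising cAMP and 0.1 mM Ro20-1724 blocking its breakdown.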

Assay [20] can be described thus: G protein-coupled receptor (GPCR) small molecule agonists, calcium flux assay: HEK293 wild type cell line counter screen (AID 1920065). The gist of the method:
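Seed cells, incubate 18 h (37 C, 5% CO2); add calcium dye, 1 h at 37 C; pin-transfer compounds, ATP control or DMSO; read fluorescence 480/540 nm each second for 3 min.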
(In general: Calcium assays in cells follow changes in intracellular calcium, usually with a dye or a luminescent sensor.)

Inconclusive results are not listed. More than one record can exist for a structure, and the calls need not agree. Calls of active or inactive are those of the source. Unless noted, the call rests on the fitted dose curve.

Sequence of 5-hydroxytryptamine receptor 2A (Homo sapiens) (P28223 whole entry, looked up): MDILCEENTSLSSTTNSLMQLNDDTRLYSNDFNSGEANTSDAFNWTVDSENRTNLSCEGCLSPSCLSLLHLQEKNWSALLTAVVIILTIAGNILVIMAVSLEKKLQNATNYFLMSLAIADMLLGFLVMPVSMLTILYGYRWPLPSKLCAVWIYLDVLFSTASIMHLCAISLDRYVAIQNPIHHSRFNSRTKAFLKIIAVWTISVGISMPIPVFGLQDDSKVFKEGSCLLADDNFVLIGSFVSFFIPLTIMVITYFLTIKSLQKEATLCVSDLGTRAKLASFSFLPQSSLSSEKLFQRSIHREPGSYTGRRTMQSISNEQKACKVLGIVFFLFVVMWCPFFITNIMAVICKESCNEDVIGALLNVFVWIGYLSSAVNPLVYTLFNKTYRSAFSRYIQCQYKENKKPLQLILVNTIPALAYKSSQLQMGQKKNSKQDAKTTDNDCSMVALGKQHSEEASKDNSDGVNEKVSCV
Sequence of KiSS-1 receptor (Homo sapiens) (Q969F8 whole entry, looked up): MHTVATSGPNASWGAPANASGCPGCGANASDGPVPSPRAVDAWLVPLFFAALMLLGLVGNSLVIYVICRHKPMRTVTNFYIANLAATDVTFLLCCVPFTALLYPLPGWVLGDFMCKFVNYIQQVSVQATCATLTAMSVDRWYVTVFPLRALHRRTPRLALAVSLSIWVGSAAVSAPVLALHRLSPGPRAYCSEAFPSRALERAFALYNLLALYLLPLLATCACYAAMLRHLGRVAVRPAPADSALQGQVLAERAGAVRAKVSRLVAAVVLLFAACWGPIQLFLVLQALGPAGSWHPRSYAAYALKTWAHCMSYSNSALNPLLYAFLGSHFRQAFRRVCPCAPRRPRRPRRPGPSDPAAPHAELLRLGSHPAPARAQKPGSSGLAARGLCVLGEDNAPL
Sequence of Muscarinic acetylcholine receptor M1 (Homo sapiens) (P11229 whole entry, looked up): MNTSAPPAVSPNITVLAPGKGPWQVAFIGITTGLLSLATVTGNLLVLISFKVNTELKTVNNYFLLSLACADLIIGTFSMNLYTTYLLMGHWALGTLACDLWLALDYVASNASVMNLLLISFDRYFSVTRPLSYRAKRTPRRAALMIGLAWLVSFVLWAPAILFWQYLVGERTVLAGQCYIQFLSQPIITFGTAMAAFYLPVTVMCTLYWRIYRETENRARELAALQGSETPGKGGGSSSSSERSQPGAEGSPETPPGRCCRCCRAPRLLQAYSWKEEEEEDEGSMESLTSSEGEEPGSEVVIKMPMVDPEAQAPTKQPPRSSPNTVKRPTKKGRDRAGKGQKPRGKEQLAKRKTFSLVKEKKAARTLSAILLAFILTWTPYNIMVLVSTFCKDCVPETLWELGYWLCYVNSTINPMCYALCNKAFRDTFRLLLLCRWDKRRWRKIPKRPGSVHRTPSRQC
Sequence of D(2) dopamine receptor (Homo sapiens) (P14416 whole entry, looked up): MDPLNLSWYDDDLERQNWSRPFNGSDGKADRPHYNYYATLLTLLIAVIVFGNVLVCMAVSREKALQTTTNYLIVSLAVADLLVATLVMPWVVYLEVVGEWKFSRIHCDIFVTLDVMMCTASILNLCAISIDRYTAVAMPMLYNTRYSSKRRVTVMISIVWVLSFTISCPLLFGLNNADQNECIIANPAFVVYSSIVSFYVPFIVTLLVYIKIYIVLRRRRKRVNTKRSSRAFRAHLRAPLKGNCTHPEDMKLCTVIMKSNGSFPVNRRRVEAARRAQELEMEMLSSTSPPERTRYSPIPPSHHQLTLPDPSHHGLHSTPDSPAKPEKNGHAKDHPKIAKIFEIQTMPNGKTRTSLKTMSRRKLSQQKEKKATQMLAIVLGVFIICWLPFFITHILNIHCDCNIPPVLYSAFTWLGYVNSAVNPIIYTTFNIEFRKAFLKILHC
Sequence of Beta-2 adrenergic receptor (Homo sapiens) (P07550 whole entry, looked up): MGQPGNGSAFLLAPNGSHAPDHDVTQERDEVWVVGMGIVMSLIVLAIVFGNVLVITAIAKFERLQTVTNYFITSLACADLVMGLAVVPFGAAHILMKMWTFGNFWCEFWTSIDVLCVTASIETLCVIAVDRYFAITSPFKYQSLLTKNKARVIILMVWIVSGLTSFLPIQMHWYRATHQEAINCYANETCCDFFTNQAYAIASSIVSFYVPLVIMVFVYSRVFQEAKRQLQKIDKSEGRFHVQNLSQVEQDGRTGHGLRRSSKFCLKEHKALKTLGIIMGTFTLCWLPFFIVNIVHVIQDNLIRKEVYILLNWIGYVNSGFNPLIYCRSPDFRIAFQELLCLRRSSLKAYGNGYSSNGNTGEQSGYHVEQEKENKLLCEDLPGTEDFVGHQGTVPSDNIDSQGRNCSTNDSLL

Take `C#CCN(C)Cc1ccccc1`: the Potency entry in [1], in assay [2], in [3], in [4], in assay [5] and in [6] was “inactive” each time. Moreover, the Potency result in assay [7], in assay [8], in [9], in assay [10], in assay [11] and in assay [12] was “inactive” throughout. Moreover, the Potency entry in assay [13], in [14], in [15], in assay [16], in assay [17] and in assay [18] was “inactive” in each case. Besides, in assay [19], the Potency entry is “inactive”.
Take `CC(=O)Nc1ccc(C(=O)O)cc1`: the Potency entry in assay [1], in assay [2], in assay [3], in [4], in assay [5] and in assay [6] was “inactive” throughout. In addition, the Potency result in assay [7], in assay [8], in assay [9], in assay [10], in assay [11] and in assay [12] was “inactive” throughout. Also, the Potency result in [13], in [14], in [17], in assay [18] and in [19] was “inactive” in each case.
As to `O=C1OC(c2ccc(O)cc2)(c2ccc(O)cc2)c2ccccc21`, the Potency is 48.2 µM (active) and inactive in [1]; 24.2 µM (active) and inactive in assay [2]. The Potency result in [3], in assay [4], in assay [5], in [6], in assay [7] and in assay [8] was “inactive” in each case. The Potency entry in assay [9], in assay [10], in [11], in assay [12], in [14] and in assay [15] was “inactive” throughout. For the same compound, the Potency entry in [16], in [18] and in assay [19] was “inactive” throughout.
For `O=c1[nH]c(=O)n([C@H]2C[C@H](O)[C@@H](CO)O2)cc1Br`, the Potency entry in assay [1], in assay [2], in assay [3], in assay [4], in assay [5] and in [6] was “inactive” each time. In addition, the Potency entry in assay [7], in [8], in assay [9], in [11], in assay [12] and in assay [13] was “inactive” in each case. Besides, the Potency entry in [15], in assay [16], in assay [17], in assay [18] and in assay [19] was “inactive” each time.
As for `O=S(=O)(O)c1ccc2ccccc2c1`, the Potency entry in assay [1], in assay [2], in [3], in assay [20], in assay [5] and in assay [6] was “inactive” each time. Further, the Potency entry in assay [7], in assay [8], in assay [9], in assay [10], in assay [11] and in [12] was “inactive” throughout. Moreover, the Potency entry in assay [13], in assay [14], in assay [15], in [16], in [17] and in assay [18] was “inactive” throughout. Also, the Potency result in assay [19] was “inactive”.
On to `Cc1ccc(C)c(S(=O)(=O)O)c1`, for which the Potency result in [1], in assay [2], in assay [3], in [4], in assay [5] and in assay [6] was “inactive” throughout. The Potency entry in assay [7], in assay [9], in [11], in assay [12], in assay [13] and in assay [14] was “inactive” each time. In addition, the Potency result in assay [15], in assay [16], in assay [17], in assay [18] and in assay [19] was “inactive” each time.
Take `CCO[Si](CCCNC(N)=O)(OCC)OCC`: the Potency result in assay [1], in [2], in assay [3], in assay [20], in assay [5] and in assay [6] was “inactive” in each case. Further, the Potency entry in assay [7], in assay [8], in [9], in [10], in assay [11] and in [12] was “inactive” in each case. Moreover, the Potency result in assay [13], in assay [14], in assay [15], in [16], in assay [17] and in [18] was “inactive” throughout. Further, the Potency entry in assay [19] was “inactive”.
